ELG1 genotoxic: qHTS screen for small molecules that induce genotoxicity in human embryonic kidney (HEK293T) cells expressing luciferase-tagged ELG1; HEK293T ELG1-luciferase reporter, luminescence, 16 h; Potency, µM (doses to about 46 µM), usual class: activators; 330,000 tested, 1.3% active; AID 504466, 2011; further: nearly all actives have a fitted effect of over 60% in size
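Genotoxicity was scored as increased ELG1-luciferase reporter signal, measured by ONE-Glo luminescence (30 min, room temperature). Compound or vehicle exposure of the HEK293T reporter cells lasted 16 hr at 37°C.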
Rab9 promoter act: qHTS Assay for Rab9 Promoter Activators. Huh7 Rab9 promoter-luciferase reporter, luminescence, 24 h. Potency, µM (series often up to 9.22 µM), most hits filed as activators. 320,000 tested, 2.8% active. AID 485297, 2010; further: nearly all actives have a fitted effect of over 60% in size
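Huh7 cells stably carrying a Rab9 promoter-luciferase reporter, 1500 cells per well in OP-MEM I with 10% FBS, treated with compound 24 hours at 37C. Luciferase activity read by luminescence after 10 minutes with Amplite reagent.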
NPC1 prom act: qHTS Assay for NPC1 Promoter Activators; Potency, µM (series often up to 9.22 µM), actives largely listed as activators; Huh7 NPC1 promoter luciferase reporter, 24 h; 320,000 tested, 2.4% active; AID 485313, 2010; further: nearly all actives have a fitted effect of over 60% in size
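Quantitative HTS used a cell-based reporter: Huh7 cells stably bearing the NPC1 promoter upstream of luciferase were treated with compounds for 24 h, and promoter activation was read as luminescence.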
SMN2 splice up: qHTS Assay for Enhancers of SMN2 Splice Variant Expression; HEK293 SMN2-luciferase splicing reporter, luminescence, 30-36 h; Potency, µM (doses to about 46.1 µM), usual class: activators; 210,000 tested, 2.8% active; AID 1458, 2008; further: nearly all actives have a fitted effect of over 55% in size
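qHTS luciferase splicing reporter: luminescence rises when SMN2 exon 7 is included in transfected HEK293 cells. Compound exposure lasted 30-36 h at 37C, with 4.5 mM final sodium butyrate as control, followed by a ONE-Glo read.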
FLuc counter: qHTS profiling assay for firefly luciferase inhibitor/activator using purifed enzyme and Km concentrations of substrates (counterscreen for miR-21 project); purified FLuc, Km substrates, luminescence inhibition; Potency, µM (doses to about 57.5 µM), actives largely listed as inhibitors; 360,000 tested, 6.9% active; further: nearly all actives have a fitted effect of over 55% in size
Target sequence (P08659 whole entry, looked up): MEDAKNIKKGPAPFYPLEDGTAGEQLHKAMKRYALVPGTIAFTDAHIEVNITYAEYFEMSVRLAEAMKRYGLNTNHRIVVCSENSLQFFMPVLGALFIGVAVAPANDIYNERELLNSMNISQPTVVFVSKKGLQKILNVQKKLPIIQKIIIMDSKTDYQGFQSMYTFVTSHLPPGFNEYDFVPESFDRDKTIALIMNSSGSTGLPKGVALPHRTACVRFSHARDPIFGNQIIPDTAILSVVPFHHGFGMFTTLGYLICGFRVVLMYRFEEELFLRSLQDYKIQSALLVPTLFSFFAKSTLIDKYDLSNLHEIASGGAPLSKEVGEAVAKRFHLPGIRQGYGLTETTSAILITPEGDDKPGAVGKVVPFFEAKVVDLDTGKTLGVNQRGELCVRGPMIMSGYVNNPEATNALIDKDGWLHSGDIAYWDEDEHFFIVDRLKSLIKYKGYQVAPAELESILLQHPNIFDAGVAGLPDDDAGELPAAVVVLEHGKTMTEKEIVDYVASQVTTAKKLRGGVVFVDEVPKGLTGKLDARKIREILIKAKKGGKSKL
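Purified P. pyralis luciferase, 10 nM final, with Km-level 10 uM D-luciferin and 10 uM ATP in 50 mM Tris acetate pH 7.5, 10 mM Mg acetate, 0.01% Tween-20, 0.05% BSA; 6-point qHTS titration about 60 µM downward; luminescence read.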
p53 reactivation: qHTS assay for re-activators of p53 using a Luc reporter. H1299 p53-A138V BP100-luciferase reporter, luminescence, 24 h. AID 504706, 2011. 320,000 tested, 0.063% active. Potency, µM (series often up to 92.2 µM), actives largely listed as activators; further: nearly all actives have a fitted effect of over 45% in size
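H1299 (p53-null), stable ts p53-A138V + BP100-Luc; 1000 cells/well, Opti-MEM/10% FBS; cpd 4 pt, 1:5; 24 h, 37 deg C, 5% CO2; detection reagent 10 min RT; luminescence.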
Hits are given with their value; - = inactive; ? = inconclusive; . = not tested or not shown; [ ] = remark or other dose. A selection: hits, their analogues and other compounds. The true share with any hit is near 7.4%. The call rests on the fitted dose curve; in most records, active means well fitted curve in the direction sought with a large enough effect; inconclusive means small, poorly fitted or top-dose-only effect, or another doubt; inactive means no such curve, though single readings can be large; an effect the other way counts as inactive or inconclusive.

SMILES	ELG1 genotoxic	Rab9 promoter act	NPC1 prom act	SMN2 splice up	FLuc counter	p53 reactivation
Clc1ccc(-c2ccc(CNCc3ccccn3)o2)cc1	-	-	?	.	15µM	-
CCOc1ccc(NC(=O)c2ccccc2SC)cc1	?	?	?	.	17µM	-
O=C(Cc1ccccc1)Nc1ccc(NC(=O)c2cccs2)cc1	-	-	-	-	-	-
Cc1cccc(C(=O)Nc2ccc(-c3nc4cc(C(C)C)ccc4o3)cc2)c1	.	.	.	-	?	.
O=S(=O)(Nc1cccc(-c2ccc(N3CCOCC3)nn2)c1)c1ccc(F)c(C(F)(F)F)c1	.	.	.	.	9.5µM	.
COc1cc(/C=C/C(=O)OCC(=O)Nc2nnc(-c3ccccc3)o2)cc(OC)c1OC	-	-	-	.	-	-
CC(C)(C)NC(=O)C(=O)N/N=C/c1ccc(F)cc1	-	-	-	-	-	-
O=C(c1ccc(-c2ccccc2Cl)o1)N1CCN(S(=O)(=O)c2cccs2)CC1	-	?	?	.	11µM	-
O=C(c1cc(-c2ccc(Cl)cc2)on1)N(Cc1cccc(F)c1)Cc1ccco1	.	.	.	.	-	.
COc1ccc(-n2nc(C(=O)NCC(=O)N3CCCCC3)c3ccccc3c2=O)c(OC)c1	?	?	-	.	3.8µM	?
COC(=O)c1c(-c2cccs2)csc1NC(=O)c1cccnc1	-	?	-	-	17µM	?
COc1ccc(C2=NNC(c3cccs3)=Nc3ccc(OC)cc32)cc1	-	-	-	-	15µM	-
Cc1ccc(NC(=S)NC(=O)C2CC2)c(C)c1	21µM	?	?	.	15µM	?
O=C(c1ccccc1)c1ccc(OC(=O)C2CCCCC2)cc1	-	-	-	.	13.5µM	-
Cc1cc(N2CCOCC2)ccc1/C=C\[N+](=O)[O-]	-	-	-	?	23.9µM	-
COc1ccccc1C(=O)Nc1cc(-c2ccc(C)cc2)no1	?	?	?	?	6µM	-
O=C(c1cccc(F)c1)N1CCC[C@@]2(CCN(c3ccccn3)C2)C1	.	.	.	-	.	.
COc1cccc(C(=O)Nc2cccc(-c3ccccc3)c2)c1	-	-	-	.	21µM	-
O=C1/C(=C/c2ccccn2)COc2ccccc21	-	-	-	-	8.5µM	-
Cc1c(C(=O)Nc2ccc(C(C)C)cc2)sc2nc3n(c(=O)c12)CCC3	.	.	.	.	-	.
O=C(O)[C@@H](O)[C@@H](O)[C@H](O)[C@H](O)CO	.	.	.	-[9.22 µM]	.	.
O=C(c1csnn1)N1CCC2(CCCN(c3ccccc3)C2)CC1	.	.	.	-	.	.
O=C(NCc1cccnc1)C(C(=O)c1ccc(F)cc1)n1ccccc1=O (stereo not given)	18.4µM	-	-	-	-	-
O=C(O)c1ccccc1CSc1nc2ccccc2[nH]1	?	?	?	.	10.7µM	-
N/C(=N\OC(=O)c1ccc2ccccc2c1)c1ccccc1Cl	23µM	4µM	3.2µM	.	1.9µM	20µM
SMILES	ELG1 genotoxic	Rab9 promoter act	NPC1 prom act	SMN2 splice up	FLuc counter	p53 reactivation
O=[N+]([O-])c1ccc(N/N=C/c2cccc(O)c2O)cc1	12µM	-	-	.	17µM	?
COc1ccc(C(=O)Nc2cccc(OCc3cc(=O)n4c5c(sc4n3)CCCC5)c2)cc1	.	.	.	-	?	.
O=C(O)c1ccc(S(=O)(=O)N[C@@H](Cc2ccc(O)cc2)C(=O)O)cc1	.	-	-	.	-	.
CC(=O)c1ccc(N2CCN(C(=O)c3cc4ccc5cccnc5c4[nH]3)CC2)cc1	.	.	.	.	-	.
Cc1ccc(Cn2nnc3c(=O)[nH]c(C4CCCN(S(=O)(=O)c5ccccc5)C4)nc32)cc1 (stereo not given)	21µM	-	-	-	-	-
COc1cccc(/C(C)=N/NC(=O)c2ccc(N(C)C)cc2)c1	?	3.5µM	?	?	19µM	?
COc1cccc(C2C(C(=O)Nc3ccccc3OC)=C(C)Nc3nc(-c4ccco4)nn32)c1 (stereo not given)	.	.	.	-	-	.
CNC(=O)c1[nH]nc2c1CCc1cc(OC)ccc1-2	?	5µM	?	.	17µM	-
Cc1c(C=C2C(=O)c3ccccc3C2=O)cc(C#N)n1C	-	-	-	.	-	-
COc1ccc(NC(=O)Nc2nnc(C(C)C)s2)cc1	?	?	3.5µM	-	21µM	?
CCCOc1ccc(NC(=O)CC2C(=O)N(c3ccc(C)cc3)C(=O)N2C(C)C)cc1 (stereo not given)	.	.	.	.	-	.
COc1ccccc1CC(=O)N1CCC(n2nccc2NC(=O)C2CCOC2)CC1 (stereo not given)	-	-	-	.	-	-
C[C@@H]1CC[C@H]2[C@H](C)C3[C@H](C[C@H]4[C@@H]5CC=C6C[C@@H](O)CC[C@@]6(C)[C@@H]5C[C@@H](O)[C@]34C)N2C1 (stereo not given in full)	.	.	.	-[9.22 µM]	.	.
Cc1ccc(C)c(Nc2nnc(-c3ccc(C)c(S(=O)(=O)NCC4CCCO4)c3)c3ccccc23)c1 (stereo not given)	.	.	.	-	-	.
COc1cc(OC)cc(-c2nc(-c3ccccc3OC)no2)c1	-	-	-	-	-	?
CCOc1ccc(C(=O)Nc2nc3ccccc3[nH]2)cc1OCC	-	-	-	-	?	-
CCS(=O)(=O)N1Cc2ccccc2CC1C(=O)Nc1nc2ccccc2s1 (stereo not given)	2.3µM	-	-	-	5.4µM	?
O=C(c1cccc(F)c1)N1CCC2(CC1)CN(Cc1ccccc1)C2	.	.	.	-	.	.
O=C(NNc1ccccc1)Nc1ccccc1F	-	-	-	.	19µM	-
O=C(CC1CCCC1)Nc1nc2ccccc2[nH]1	16.4µM	2.82µM	3.55µM	12.6µM	9.53µM	-
COc1cccc(NC(=O)Cn2c(=O)n(Cc3ccc(C(=O)NCc4ccc(C)cc4)cc3)c(=O)c3ccccc32)c1	.	.	.	-	-	.
N#CCC(=O)N/N=C/c1c(-c2ccccc2)n(-c2ccccc2)c2ccccc12	-	-	-	.	-	-
O=C(Nc1cccnc1Cl)c1ccc(=O)oc1	-	-	-	.	-	-
CCCCN(CCCNC(=O)c1cc(Nc2ccc(OC)c(OC)c2)nc2ccccc12)c1ccccc1	.	.	.	-	?	.
CCC(=O)Nc1cccc(NC(=O)COc2ccc(OC)cc2)c1	?	-	-	-	15.1µM	-
SMILES	ELG1 genotoxic	Rab9 promoter act	NPC1 prom act	SMN2 splice up	FLuc counter	p53 reactivation
O=C(N/N=C/c1cccnc1)c1ccccc1[N+](=O)[O-]	-	-	-	-	-	-
CCN(CC)S(=O)(=O)c1ccc2c(c1)N(CC(=O)N1CCN(c3cccc(C)c3)C(C)C1)C(=O)CO2 (stereo not given)	.	.	.	.	-	.
COc1ccccc1NC(=O)Cn1c(=O)n(CCC(=O)NCC2CCCO2)c(=O)c2cc(OC)c(OC)cc21 (stereo not given)	.	.	.	-	-	.
O=C(Nc1ccccc1)c1ccc(NC(=O)C2CC2)cc1	20.6µM	2.82µM	1.58µM	.	7.57µM	-
CC(C)(C)C(=O)N/C(N)=N/c1nc2ccccc2o1	?	0.447µM	0.891µM	.	-	-
COC(=O)Cc1c(C)nc2nc(-c3ccc(Cl)cc3)[nH]n2c1=O	?	-	-	-	11µM	-
N=C(N)SCCON1C(=O)c2ccccc2C1=O	.	.	.	-[9.22 µM]	.	.
Cc1cccc(NC(=O)/C(C#N)=C/c2ccc[nH]2)c1C	?	3.98µM	?	.	-	-

Source: PubChem
